# Test results taken from ChEMBL document CHEMBL4513216, “Probing the Open Global Health Chemical Diversity Library for Multistage-Active Starting Points for Next-Generation Antimalarials” (ACS Infect Dis, 2020).
# The campaign covered roughly 68,000 compounds. About 2,700 (4%) showed an effect of 50% or more. The full list was thinned out, with strong results kept by preference.
# System: Plasmodium berghei
# Experiment: Screen against P. berghei liver stage (PbLuc), transformed with Luciferase, at 2uM
# Assay type: functional, HepG2
# Details: tested at 2 uM
row,SMILES,INHIBITION [%]
1,N#CCCN(C(=O)CCc1cccnc1)c1ccc2c(c1)OCCO2,33.26
2,Cc1cc(C)n(C2CCCN(C(=O)Cc3cccc(F)c3)C2)n1 (stereo not given),14.06
3,Cc1nnc(NC(=O)NC2CCCc3c2cnn3CCO)s1 (stereo not given),53.57
4,COc1ccc(NC(C)=O)cc1OCc1cccnc1,5.44
5,CC(CC(=O)O)CC(=O)Nc1sc2c(c1C(N)=O)CCc1ccccc1-2 (stereo not given),-0.22
6,O=C(Nc1ncn(CC(=O)N2CCCCCC2)n1)C1CCCO1 (stereo not given),53.03
7,CC(=O)N1CCCN(C(=O)NCc2cc[nH]n2)CC1,-27.69
8,Cc1occc1C(=O)N1Cc2nccn2CC(CN2CCOCC2)C1 (stereo not given),25.86
9,Cc1cnc(CCNc2cccc(CC3CCCNC3)n2)s1 (stereo not given),23.7
10,Cc1ccccc1OC1CCN(CC(=O)Nc2ccn(C)n2)CC1,9.02
11,Cc1ccc(CN2CCC3(CC2)NC(=O)CC3c2ccccc2)s1 (stereo not given),57.85
12,CC(NC(=O)NCCCn1cccn1)c1cccnc1 (stereo not given),-8.05
13,CNC(=O)c1cccnc1NCc1ccc(Cn2ccnc2)cc1,71.57
14,O=C(Cc1ccc2c(c1)CCC2)N1CCCC(n2cccn2)C1 (stereo not given),-0.71
15,Cc1ccc(CN2CCCn3c(nc(Cn4ccnc4)cc3=O)C2)o1,33.97
16,CO[C@@H]1CCN(Cc2ccoc2)C[C@@H]1Cc1ccccc1,28.46
17,COc1ccnc(N2CCN(C(=O)c3csc(C)n3)CC2)n1,-2.99
18,CS(=O)(=O)N1CCN(C(=O)c2cc(-c3cccs3)cs2)CC1,-23.8
19,Cc1cnc2c(S(=O)(=O)N(C)C3CCS(=O)(=O)C3)cccc2c1 (stereo not given),47.87
20,CCN(C)Cc1cccc(CNC(=O)CSCc2ccccn2)c1,72.94
21,CCS(=O)(=O)NC1CCCN(Cc2ccn(C)c(=O)c2)C1 (stereo not given),-21.09
22,Cn1cc(CNCCNc2ncc(Cl)cc2Cl)cn1,-12.84
23,CC(C)OCCOCc1cccc(NC(=O)NCCn2ccnc2)c1,3.85
24,OCC1CCCCN1CCn1ccnc1-c1ccc2c(c1)OCCO2 (stereo not given),63.46
25,CN(C)c1ccc(C(=O)NCc2cccnc2-n2cncn2)cc1F,20.19

row,SMILES,INHIBITION [%]
1,Cc1ccc2oc(=O)n(CC(=O)N3CCC4(CC3)CN(C)C(=O)O4)c2c1,-55.13
2,COc1ccccc1C(O)CNCc1c(C(C)C)nn(C)c1N(C)C (stereo not given),63.95
3,CC(C)c1nc(C2CCCN2Cc2ccncc2Cl)no1 (stereo not given),60.09
4,CCS(=O)(=O)N1CCCCC1c1nc(C(C)C)no1 (stereo not given),-28.84
5,O=C(C1CCCC1)N1CC2(CCN(C3COC3)CC2)Cc2ccccc21,-3.1
6,Cn1cnc2c1CCN(Cc1cccc(OCC(N)=O)c1)C2,3.9
7,Cc1ccc(-c2c[nH]c([C@@H]3COCCN3Cc3cccnc3)n2)cc1,3.84
8,Cc1noc(-c2ccnc(Oc3ccc(CN4CCCC4)cc3C)c2)n1,27.72
9,CCn1nc(C)c(CNCCn2cc(C)cn2)c1C,-0.98
10,CN(C)C(=O)c1ccccc1NC(=O)N[C@@H]1c2ccccc2C[C@@H]1O,42.32
11,CC(C)S(=O)(=O)NCC1CCCN(C(=O)c2ccc(Cl)cc2)C1 (stereo not given),16.82
12,Cc1nc(C)c(C(=O)NCCNC(=O)Cc2cccc(F)c2)s1,30.91
13,CNc1nc2c(s1)C(=O)CN(C(=O)NCc1ccccc1)C2,16.51
14,CC(=O)NC1CCCN(C(=O)NCc2cccnc2N(C)C)C1 (stereo not given),20.71
15,CNC(=O)NC(=O)CN1CCN(CC(F)(F)F)CC1(C)C,21.03
16,CCN(CC)C(CNC(=O)c1cccnc1-n1cncn1)c1ccsc1 (stereo not given),28.81
17,CC1CCN(CC(=O)N(C)CCc2noc(C3CC3)n2)C1=O (stereo not given),27.73
18,CCOCCN1CCN(CC(=O)N2CCCC2)CC1CC (stereo not given),-9.17
19,CC(C)NC(=O)CC(C)NCc1ccc(F)cc1Cl (stereo not given),40.64
20,Fc1ccc(CNCc2nnc3n2CC(C(F)(F)F)CC3)cc1 (stereo not given),0.85
21,Cc1csc(C(Cc2ccsc2)NC(=O)CN(C)Cc2cccnc2)n1 (stereo not given),55.29
22,CC(C)OCCN1CCc2cncnc2C1,62.51
23,CNC(=O)C1CCN(c2ncc3c(n2)CCN3c2ccccc2)C1 (stereo not given),51.96
24,COc1ccc(S(=O)(=O)NCCCc2ccc(N(C)C)cc2)cc1F,25.53
25,CC(=O)NCCC1CCCCN1S(=O)(=O)c1cccc(C#N)c1 (stereo not given),-7.53

row,SMILES,INHIBITION [%]
1,Cc1ccc(N(Cc2ccco2)C(=O)Cc2cc(=O)n(C)[nH]2)cc1,-12.06
2,CN(CCCOc1ccccc1)C(=O)c1csc(-c2nnc[nH]2)n1,35.94
3,Cc1cc(NC(=O)CNC2CCc3ncnn3C2)no1 (stereo not given),8.42
4,COc1ccc(C[C@H]2CN(C3CCOCC3)CC[C@@H]2OCC2CC2)cc1,21.06
5,CCc1nnc(SC2CCCN(c3cccc(F)c3)C2=O)n1C (stereo not given),77.68
6,CC(NCC1CCN(CCO)CC1)c1ccc(OC(F)(F)F)cc1 (stereo not given),47.68
7,Cc1cc(C)n(CC(=O)N2C[C@H]3CC[C@@H](C2)N(CC2CCC2)C3)c(=O)n1,41.07
8,O=C(NCCNc1cnccn1)c1scnc1Cl,-6.71
9,OC(CN1CCN(CC(F)F)CC1)c1ccc(Br)cc1 (stereo not given),15.84
10,CN(Cc1ccc(Cl)s1)C(=O)COc1cccc(C(N)=O)c1,34.61
11,Cc1nc(NCc2ccc(C)o2)cc(C2CCNCC2)n1,7.42
12,COCCO[C@H]1CCN(C(=O)c2ccoc2C)[C@H]1Cc1cnn(C)c1,5.35
13,COc1ccc2cc(CN(C)CCN3CCCCC3=O)c(=O)[nH]c2c1,38.12
14,COc1ccc(C2=CCN(C(=O)C3CCS(=O)(=O)C3)CC2)cc1 (stereo not given),-7.13
15,CC(C)(O)c1cc(CC2(NCC3CCCCC3)COC2)no1,-24.31
16,O=C(NC1CCCCC1)NC1CCCc2c1cnn2CCO (stereo not given),-39.36
17,CCc1nc(CN2CCCN(C(=O)c3cc(C)on3)CC2)cs1,-24.11
18,COc1ccc(C(=O)C2CCCN(CCc3ccccc3)C2)c(OC)c1 (stereo not given),-18.81
19,c1ccc2oc(N3CCC(c4nncn4C4CC4)CC3)nc2c1,15.02
20,Cc1oc(-c2ccsc2)nc1CC(=O)NCC(=O)Nc1cn[nH]c1,11.01
21,CCCS(=O)(=O)N1CCC2(CCC(=O)N(CCc3cccnc3)C2)CC1,31.96
22,COCCN1C[C@@H]2CN(Cc3cccc(C)n3)C[C@@H]2C1=O,39.92
23,O=C(NCC1CCN(Cc2ccsc2)CC1)NC1CC1,-18.04
24,COCCNS(=O)(=O)c1ccc(Cl)c(C(=O)N(C)Cc2ccsc2)c1,13.76
25,OCCc1cc(CC2(NCc3ccncc3)COC2)no1,24.64

row,SMILES,INHIBITION [%]
1,Cn1cc(CN2CCC[C@]3(C[C@H](Oc4ncccc4F)CO3)C2)cn1,20.01
2,CC(C)c1nc(C2CCCN2CC(=O)N2CCc3ccccc32)no1 (stereo not given),30.91
3,N#Cc1cccc(N2CC3(CCN(C(=O)c4ccncc4)C3)CC2=O)c1 (stereo not given),53.77
4,Cc1occc1-c1nc(NC2CCCC2)ncc1-c1ccccn1,11.97
5,COc1cc(N2C[C@H]3CCC[C@@H](CN4CCOCC4)[C@H]3C2)ncn1,36.75
6,Cc1cncc(C2CCCN(Cc3ccncc3)C2)n1 (stereo not given),-33.09
7,CN(Cc1nnc(C2CC2)n1C)C1CCN(CCc2ccccc2)C1 (stereo not given),-11.31
8,Cc1cccc2c1ccn2CCC(=O)O,4.39
9,CO[C@@H]1CCN(S(=O)(=O)c2cccs2)[C@H]1Cc1cccnc1,30.39
10,CCC(C(=O)Nc1ccc2nc(C)oc2c1)N1CCCC1=O (stereo not given),14.06
11,O=C(NC[C@]12COC[C@H]1CN(Cc1ccncc1)C2)c1ccco1,-5.65
12,c1ccc(CN2Cc3ccnn3CC(COCc3cccnc3)C2)nc1 (stereo not given),50.32
13,CC(=O)NCCCSC1CCN(c2ccccc2Cl)C1=O (stereo not given),68.61
14,O=C(NC1CC1)[C@H]1CN(Cc2ccc3c(c2)OCO3)C[C@H]2OCC[C@@H]12,-0.18
15,O=C(c1cnc(C2CC2)nc1O)N1CCN(Cc2ccccc2F)CC1,15.34
16,N#CC1(C(=O)NCC2CCC3(CCNCC3)O2)CC1 (stereo not given),49.07
17,COc1c(CNCc2ccnc(N(C)C)c2)c(C(C)C)nn1C,18.85
18,Cc1nn(CC(C)C)c(N(C)C)c1CNCc1ccnn1C,9.97
19,Cc1cc(C)c2nc(CN3CCC(CN)C3)cc(O)c2c1 (stereo not given),25.06
20,N#Cc1nc(COc2ccc3c(c2)OCO3)oc1NC1CCCCC1,66.74
21,O=C(Nc1ccc2c(c1)OCO2)N1CCN(CCc2ccccc2)CC1,20.76
22,c1ncc(Nc2nccc(C3CCCCN3CC3CCCCC3)n2)cn1 (stereo not given),-8.23
23,CCc1nnc(CN2CCC(C3CCCCCN3C(C)=O)CC2)o1 (stereo not given),-5.58
24,Cc1ccnc(C2CCN(C(=O)CCn3ncc4ccccc43)C2)n1 (stereo not given),72.83
25,Cc1cc(C)c2nc(CN3CCC(CN)CC3)cc(O)c2c1,51.19
